Assay results published in PubChem BioAssay (NCATS).
Activity calls are given as the source filed them. Calls come from the whole dose curve.

Target: Glucocorticoid receptor (Homo sapiens) (UniProt P04150)
Assay: GR-EFC Redistribution (AID 451)
Conditions: CHO-K1 GR-EFC translocation, beta-gal luminescence, 2 h
Description: NIH Molecular Libraries Screening Centers Network [MLSCN]
NIH Chemical Genomics Center [NCGC]
The glucocorticoid receptor (GR) is a cytoplasmic receptor that belongs to the nuclear receptor family of ligand-dependent transcription factors. Upon glucocorticoid binding to its receptor, the glucocorticoid-GR complex translocates into the nucleus, where it binds as a dimer to specific DNA sequences (glucocorticoid response elements), enhancing or suppressing transcription of a wide variety of glucocorticoid-responsive genes. In addition to their important roles in normal physiology and metabolism, glucocorticoids are administered exogenously as treatments for a wide variety of allergic, autoimmune, and neoplastic conditions. Identification of compounds that modulate aspects of GR signalling would be useful in dissecting glucocorticoid response pathways as well as developing GR modulators with more targeted clinical effects.
Traditionally, GR modulators have been identified using receptor binding or direct transactivation assays. However, assays for glucocorticoid-dependent nuclear translocation can also be used to screen for compounds affecting GR signaling.
Immunocytochemical staining has been used to assay for GR translocation, but is not suitable for high throughout screening due to the multiple reagent addition and wash steps required. Recently, a novel cell-based GR assay in Enzyme Fragment Complementation (EFC) format was developed by DiscoveRx (Fremont, CA). The assay uses EFC of b-galactosidase (b-gal) as an indicator of GR-translocation in engineered CHO-K1 biosensor cells. The enzyme acceptor (EA) fragment of b-gal resides in the nucleus , as designed through the use of a proprietary set of sequence additions and modifications. The small peptide enzyme donor (ED) fragment of b-gal is fused directly to the C-terminus of GR, and is localized in the cytoplasm is the absence of receptor signaling. Upon binding to a GR ligand, the complex translocates to the nucleus, where intact enzyme activity is restored by complementation and b-gal activity is detected. We optimized this GR-EFC assay in homogenous 1536-well plate assay format for high throughput screening.
NCGC Assay Protocol Summary:
CHO-K1 cells stably expressing NLS-enzyme acceptor fragment (EA) of b-gal and GR-enzyme donor (ED) fragment of b-gal were maintained in F12 medium (Invitrogen, Carlsbad, CA) at 37 Celsius degrees under a humidified atmosphere containing 5% CO2 and 95% air. The medium contained 10% FBS, 2 mM L-glutamine, 50 U/ml penicillin 50 ug/ml streptomycin, and 250 ug/ml hygromycin and 500 ug/ml G418 (Invitrogen).
GR-translocation was measured beta-gal enzyme activity using the PathHunter Detection Kit containing cell membrane permeablizing reagent and beta-gal substrate (DiscoveRx, Fremont, CA). All compounds were screened as titrations from 0.6 nM to 46 uM final concentration. The assay was performed in 1536-well format as follows:
5 uL cell suspension (1,000 cells)/well
Incubation at 37 Celsius degrees for two hours
1.25 uL 1X detection buffer from the kit supplied by DiscoveRx
Incubation at room temperature for one hour
Read plate in luminescence mode in ViewLux plate reader (PerkinElmer)
Keywords: NIH Roadmap, MLSCN, MLI, MLSMR, GR-EFC, GREFC, qHTS, NCGC
Potency is the fitted concentration of half-maximal effect.

Glucocorticoid receptor (Homo sapiens), sequence (P04150 whole entry, looked up): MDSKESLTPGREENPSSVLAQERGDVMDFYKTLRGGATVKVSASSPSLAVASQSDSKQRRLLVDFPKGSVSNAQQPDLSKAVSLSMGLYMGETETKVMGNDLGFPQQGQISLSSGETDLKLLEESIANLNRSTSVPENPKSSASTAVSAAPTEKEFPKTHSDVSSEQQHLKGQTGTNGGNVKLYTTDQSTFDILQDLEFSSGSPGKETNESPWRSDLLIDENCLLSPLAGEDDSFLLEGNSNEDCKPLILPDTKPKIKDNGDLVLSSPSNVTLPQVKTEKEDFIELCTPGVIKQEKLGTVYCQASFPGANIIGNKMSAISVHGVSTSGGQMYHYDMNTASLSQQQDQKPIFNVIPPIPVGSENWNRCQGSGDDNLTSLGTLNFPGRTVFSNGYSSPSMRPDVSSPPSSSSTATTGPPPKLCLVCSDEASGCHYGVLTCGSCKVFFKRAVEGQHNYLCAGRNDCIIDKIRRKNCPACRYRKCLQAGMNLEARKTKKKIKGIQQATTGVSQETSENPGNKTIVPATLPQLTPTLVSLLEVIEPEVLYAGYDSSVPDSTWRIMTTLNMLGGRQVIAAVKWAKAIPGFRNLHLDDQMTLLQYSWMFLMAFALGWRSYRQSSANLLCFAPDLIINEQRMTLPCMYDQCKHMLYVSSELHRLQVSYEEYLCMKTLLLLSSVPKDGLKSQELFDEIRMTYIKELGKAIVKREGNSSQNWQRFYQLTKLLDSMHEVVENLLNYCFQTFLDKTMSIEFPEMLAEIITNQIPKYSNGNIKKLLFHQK

Potency, inactive:
CC(=O)NCCNc1nc(-c2cccc(C#N)c2)nc2ccccc12 > 46 µM
COc1ccc(Oc2ncc3nc(-c4ccc(F)cc4)c(=O)n(C[C@H]4CCCO4)c3n2)cc1 > 46 µM
CCNc1ncc2nc(-c3ccccc3)c(=O)n(CCC#N)c2n1 > 46 µM
Cc1ccccc1-c1ccc2ncnc(NCCN3CCOCC3)c2c1 > 46 µM
Clc1ccccc1NN(Cc1ccncc1)c1ccccc1Cl > 9.22 µM
COc1ccccc1-c1nc(N2CCN(C)CC2)c2ccccc2n1 > 46 µM
CNc1ncncc1-c1ccccc1CN(C)C > 46 µM
CCNc1ncc2nc(-c3ccc(OC)cc3)c(=O)n(C)c2n1 > 46 µM
COc1ccccc1-c1nc(Nc2ccncc2)c2ccccc2n1 > 46 µM
COc1ccccc1-c1ccc2ncnc(N3CCNCC3)c2c1 > 46 µM
COc1cc2cc(Oc3ccc4ccc(=O)oc4c3)c(=O)oc2cc1O > 46 µM
CCOc1ccc2nc3cc(N=Nc4ccc(N)nc4N)ccc3c(N)c2c1 > 9.22 µM
COc1ccc2[nH]cc(CCNc3ncncc3-c3cccc(C#N)c3)c2c1 > 46 µM
CN(C)c1nc(-c2cccc(NS(C)(=O)=O)c2)nc2ccccc12 > 46 µM
CN(C)c1ncnc2ccc(-c3cccc(NS(C)(=O)=O)c3)cc12 > 46 µM
COc1ccc2[nH]cc(CCNc3ncncc3-c3ccccc3C)c2c1 > 46 µM
COc1ccc(Oc2ncc3nc(-c4ccccc4)c(=O)n(C[C@H]4CCCO4)c3n2)cc1 > 46 µM
CCCCN1CCC(COC(=O)c2cc(Cl)c(N)c3c2OCCO3)CC1 > 46 µM
CN1CCN(c2ncc3nc(-c4cn(C)c5ccccc45)c(=O)n(CCC#N)c3n2)CC1 > 46 µM
COc1ccc(-c2nc3cnc(N4CCN(C)CC4)nc3n(CCc3ccccc3)c2=O)cc1 > 46 µM
CCNc1ncc2nc(CCc3ccccc3)c(=O)n(CCC#N)c2n1 > 46 µM
Cn1c(=O)c(-c2ccc(Cl)cc2)nc2cncnc21 > 46 µM
c1ccc(Nc2nc(-c3cccnc3)nc3ccccc23)cc1 > 46 µM
N#Cc1ccccc1-c1ccc2ncnc(NCc3cccnc3)c2c1 > 46 µM
COc1ccc2[nH]cc(CCNc3cc(-c4ccccc4OC)ncn3)c2c1 > 46 µM
CN1CCN(c2ncnc3ccc(-c4cccc(C#N)c4)cc23)CC1 > 46 µM
Cc1cccc(CNc2ncncc2-c2ccccc2C)c1 > 46 µM
COc1ccc(-c2nc3cnc(Oc4cccc(Cl)c4)nc3n(C[C@H]3CCCO3)c2=O)cc1 > 46 µM
CN(C)c1ccc(-c2cncnc2NCCN2CCOCC2)cc1 > 46 µM
CN1CCN(c2nc(-c3ccoc3)nc3ccccc23)CC1 > 46 µM
COc1ccc(CNc2cc(-c3cccc(NS(C)(=O)=O)c3)ncn2)c(OC)c1 > 46 µM
COc1ccc(Oc2ncc3nc(C)c(=O)n(Cc4cccs4)c3n2)cc1 > 46 µM
COc1cccc(-c2ccc3ncnc(NCc4cnc(C)cn4)c3c2)c1 > 46 µM
COc1ccc(-n2c(=O)c(-c3cccs3)nc3cnc(N4CCN(C)CC4)nc32)cc1 > 46 µM
COc1ccc2[nH]cc(CCNc3ncncc3-c3ccccc3OC)c2c1 > 46 µM
COc1cccc(Nc2ncc3nc(-c4cc(F)cc(F)c4)c(=O)n(CCC#N)c3n2)c1 > 46 µM
CN(C)c1ncc2nc(CCc3ccccc3)c(=O)n(CCc3ccccc3)c2n1 > 46 µM
CN(C)c1ncc2nc(CCc3ccccc3)c(=O)n(CCC#N)c2n1 > 46 µM
COc1cccc(Cn2c(=O)c(CCc3ccccc3)nc3cnc(N(C)C)nc32)c1 > 46 µM
COc1ccccc1CNc1ncnc2ccc(-c3ccc(C(=O)N(C)C)cc3)cc12 > 46 µM
